D2 PAM-1: positively modulates the human D2 dopamine receptor allosterically. P14416. HEK293 T-REx D2, calcium flux, EC20 dopamine potentiation. potentiation, % at 10 µM. actives 0.34% (n = 340,000);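 active = potentiation over 3 SD above the plate norm, cut at about 30% in these data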; note: 0% is about no effect
Target sequence (P14416 whole entry, looked up): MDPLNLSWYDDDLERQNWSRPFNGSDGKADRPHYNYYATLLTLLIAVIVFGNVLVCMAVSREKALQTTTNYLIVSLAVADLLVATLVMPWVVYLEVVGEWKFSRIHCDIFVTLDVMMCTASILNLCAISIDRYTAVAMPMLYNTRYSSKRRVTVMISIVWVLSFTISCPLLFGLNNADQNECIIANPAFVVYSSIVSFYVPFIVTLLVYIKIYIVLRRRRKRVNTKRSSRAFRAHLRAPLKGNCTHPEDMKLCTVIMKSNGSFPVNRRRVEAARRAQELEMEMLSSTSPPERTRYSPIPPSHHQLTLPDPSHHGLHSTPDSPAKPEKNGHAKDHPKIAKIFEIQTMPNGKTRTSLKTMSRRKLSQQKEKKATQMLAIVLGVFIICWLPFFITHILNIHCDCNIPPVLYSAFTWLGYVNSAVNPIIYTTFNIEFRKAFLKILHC
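Potentiation of an EC20 dopamine calcium response is measured in a force-coupled, tetracycline-inducible Hek293 Trex D2 line. Compound-only kinetic reads over 180 s flag agonists before dopamine addition.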
D2 ag-1: activates the human D2 dopamine receptor; P14416; DiscoveRx PathHunter D2 beta-arrestin, luminescence, 90 min; 100% = 57 uM dopamine signal; activation, % (no concentration beside the values); actives 0.084% (n = 360,000); in the data active = activation above about 40%
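Agonist mode: compounds alone added to overnight-plated D2 PathHunter cells for 90 min at 37 C, with 57 uM final dopamine (EC100) defining full response. Beta-arrestin recruitment detected by chemiluminescent reagent, read after 1 h at ambient temperature.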
D2 PAM-2: potentiates the human D2 dopamine receptor allosterically; actives 0.23% (n = 360,000); potentiation, % (no concentration beside the values); P14416; DiscoveRx D2 beta-arrestin cells, luminescence, 90 min; 100% = 57 uM dopamine signal; in the data active = potentiation above about 50%
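D2 cells co-treated with compound plus 50 nM dopamine (EC20) for 90 min at 37 deg C to detect potentiation. Beta-arrestin recruitment was read as enzyme-fragment luminescence after 1 h at ambient temperature. Full response was set by 57 uM dopamine.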
D2 ag-2: D2 dopamine receptor (human) agonism; P14416; HEK293 T-REx D2 cells, calcium flux agonist mode; activation, % at 2 µM; actives 0.53% (n = 340,000); AID 485358;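 active = activation over 3 SD above normal in the single-dose calcium agonist read, cut at about 30% in these data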; note: 0% is about no effect
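HEK293 Trex D2 cells, tetracycline-induced, o/n 30 C 5% CO2; no-wash Ca dye, RT 30–90 min; 10-cycle baseline, 23 nl cpd added, kinetic Ca read 180 s; agonist hits = positive Ca response.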
D2 antagonist: D2 dopamine receptor (human) antagonism. P14416. HEK293 TREx D2 cells, calcium flux, dopamine EC80. inhibition, % at 10 µM. actives 2% (n = 340,000); in the data active = inhibition above about 30%; inactive = below that, where a call was filed; note: 0% is about no effect
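Tetracycline-induced HEK293 TREx cells expressing D2 receptor forced-coupled to calcium signalling, loaded with no-wash calcium dye. Compounds added and calcium flux read 180 s, then dopamine added at EC80 and read a further 180 s.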
* hit, by the source's call; ! = a repeat was not active. The list is not random: actives were taken first. Their share in the collection is about 2.4%.

COc1cccc(NC(=O)N(Cc2c[nH]c3ccccc23)C2CCCCCC2)c1 was read as D2 PAM-1 6 and D2 ag-2 0.
Screening O=C1C(Cl)=C(NCCc2ccccc2)C(=O)c2ccccc21 returned D2 ag-1 2 and D2 PAM-2 -16.
COc1cc(S(=O)(=O)NCCc2c(C)[nH]c3ccc(C)cc23)ccc1Br was read as D2 PAM-1 2 and D2 ag-2 0.
Cc1cccc(Nc2nc3c(c(=O)n(C)c(=O)n3C)n2Cc2ccccc2)c1 was read as D2 PAM-1 46*, D2 ag-1 -5, D2 PAM-2 -16, D2 ag-2 -1 and D2 antagonist 8.
Screening C[C@@H]1CC2OC(=O)[C@@]3(C)C(=O)CC[C@@](C)(C23)[C@@]1(O)CCc1ccoc1 (stereo not given in full) returned D2 PAM-1 -13, D2 ag-1 -1, D2 PAM-2 1, D2 ag-2 0 and D2 antagonist 30*.
`COCCn1nnnc1SCC(=O)N1CCCCC1` gave D2 PAM-1 -7, D2 ag-1 -3, D2 PAM-2 -6, D2 ag-2 0 and D2 antagonist 34*.
`O=C(COC(=O)c1ccc([N+](=O)[O-])o1)c1ccccc1` gave D2 PAM-1 -3, D2 ag-1 8, D2 PAM-2 65*, D2 ag-2 1 and D2 antagonist 6.
Screening c1ccc(-c2ccccc2OCCCCN2CCCCCC2)cc1 returned D2 PAM-1 -41, D2 ag-1 0, D2 PAM-2 -8, D2 ag-2 0 and D2 antagonist 148*.
`CC(=O)CCc1ccc(OCCCCN2CCC(Cc3ccccc3)CC2)cc1` gave D2 PAM-1 -26, D2 ag-1 -1, D2 PAM-2 -7, D2 ag-2 0 and D2 antagonist 54*.
`COc1ccc(C2=NN(C(=O)CSc3ncccn3)C(c3ccc(OC)cc3)C2)cc1` (stereo not given) gave D2 PAM-1 13, D2 ag-1 -2, D2 PAM-2 -21, D2 ag-2 1 and D2 antagonist 17.
`Cc1ccc(C(=O)NCC(c2ccco2)S(=O)(=O)c2ccccc2)cc1C` (stereo not given) gave D2 PAM-1 1 and D2 ag-2 -2.
O=C(CCC1CCCCC1)Nc1ccc(C(=O)c2ccncc2)cc1 was read as D2 PAM-1 -9, D2 ag-1 0, D2 PAM-2 -23, D2 ag-2 -1 and D2 antagonist 48*.
Screening COc1cc2c3nnc(-c4ccc(F)cc4)c-3cn(Cc3ccccc3)c2cc1OC returned D2 PAM-1 1, D2 ag-1 50*, D2 PAM-2 7, D2 ag-2 0 and D2 antagonist 29.
Screening CC1(Cc2cn(CCC#N)c3ccccc23)OCCO1 returned D2 PAM-1 -2, D2 ag-1 0, D2 PAM-2 -5, D2 ag-2 0 and D2 antagonist -3.
`COc1cccc(-n2c(SCC(=O)NCc3ccco3)nnc2-c2c[nH]c3ccccc23)c1` gave D2 PAM-1 -11, D2 ag-1 2, D2 PAM-2 4, D2 ag-2 -2 and D2 antagonist 48*.
CCc1ccc(NC(=O)c2cccc(N3CCCS3(=O)=O)c2)cc1 was read as D2 PAM-1 0 and D2 ag-2 0.
For COC(=O)c1ccc(NC(=O)CC2Nc3cc(C)c(C)cc3NC2=O)cc1 (stereo not given) the results were D2 PAM-1 -9 and D2 ag-2 1.
`CCN(CC)c1ccc(CN(C(=O)c2cccs2)C2CCS(=O)(=O)C2)cc1` (stereo not given) gave D2 PAM-1 9, D2 ag-1 -5, D2 PAM-2 -14, D2 ag-2 0 and D2 antagonist 30*.
CCCc1nnc(NC(=O)CCC(=O)N2CCN(CCOc3ccc(C)cc3)CC2)s1 was read as D2 PAM-1 11, D2 ag-1 0, D2 PAM-2 3, D2 ag-2 -2 and D2 antagonist -2.

Screening results (PubChem)
